The text below walks through data of PubChem BioAssay AID2284122 (EPA ToxCast).

Active and inactive are the calls of the source. How the source made its calls: active means hit-call score of the fitted dose curve at least 0.9, where 1 is the maximum; inactive means score below 0.9.

human TRKA Receptor Tyrosine Kinase, NTRK1 (gene 4914), sequence (P04629 whole entry, looked up): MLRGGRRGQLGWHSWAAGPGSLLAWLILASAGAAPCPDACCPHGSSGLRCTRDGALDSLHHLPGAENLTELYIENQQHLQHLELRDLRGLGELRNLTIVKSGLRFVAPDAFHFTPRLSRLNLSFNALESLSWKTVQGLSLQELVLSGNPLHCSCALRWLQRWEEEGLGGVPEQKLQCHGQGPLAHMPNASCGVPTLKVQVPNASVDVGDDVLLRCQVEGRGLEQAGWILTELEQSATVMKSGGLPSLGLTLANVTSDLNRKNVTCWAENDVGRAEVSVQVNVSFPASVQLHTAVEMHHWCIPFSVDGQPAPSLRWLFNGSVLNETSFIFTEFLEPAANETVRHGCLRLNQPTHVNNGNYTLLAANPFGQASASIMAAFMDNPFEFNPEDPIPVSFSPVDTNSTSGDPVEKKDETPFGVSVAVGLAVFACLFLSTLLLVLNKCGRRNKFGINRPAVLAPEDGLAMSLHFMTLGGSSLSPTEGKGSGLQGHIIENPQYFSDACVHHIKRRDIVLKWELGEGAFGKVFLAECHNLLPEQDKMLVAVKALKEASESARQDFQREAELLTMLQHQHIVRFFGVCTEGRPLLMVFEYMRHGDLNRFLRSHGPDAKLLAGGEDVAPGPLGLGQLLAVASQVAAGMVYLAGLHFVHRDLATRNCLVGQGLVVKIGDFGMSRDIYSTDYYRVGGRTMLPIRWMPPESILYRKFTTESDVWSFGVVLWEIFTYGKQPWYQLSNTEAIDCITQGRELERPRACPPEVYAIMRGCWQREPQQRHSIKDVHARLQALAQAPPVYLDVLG

The assay addresses human TRKA Receptor Tyrosine Kinase, NTRK1 (gene 4914) (UniProt P04629). The assay is described as follows: ERF_FR_ENZ_hNTRK1: Eurofins (ERF) Enzymatic Radiometric [Km ATP] KinaseProfiler LeadHunter Assay for human TRKA Receptor Tyrosine Kinase. As for the experimental part: ERF_FR_ENZ_hNTRK1 is a biochemical, single-readout assay that uses extracted gene-proteins in a cell-free assay. Measurements were taken 0.16 hour after chemical dosing in a 96-well plate. See TRKA Human RTK Kinase Enzymatic LANCE Assay [Km ATP], Cerep.ERF_FR_ENZ_hNTRK1 is an assay component calculated from the ERF_FR_ENZ_hNTRK1 assay. It is designed to measure enzyme activity using a type of enzyme reporter as detected by fluorescence intensity with LANCE technology.Data from the assay component ERF_FR_ENZ_hNTRK1 was analyzed at the assay endpoint, ERF_FR_ENZ_hNTRK1, in the positive analysis fitting direction relative to DMSO as the negative control and baseline of activity. Using a type of enzyme reporter, loss-of-signal activity can be used to understand changes in enzymatic activity as they relate to gene NTRK1. To generalize the intended target to other relatable targets, this assay endpoint is annotated to the kinase intended target family, where the subfamily is receptor tyrosine kinase.
TrkA (h) is incubated with 8 mM MOPS pH 7.0, 0.2 mM EDTA, 250 uM […], 10 mM MgAcetate and [g- 33P]-ATP (specific activity and concentration as required). The reaction is initiated by the addition of the Mg/ATP mix. After incubation for 40 minutes at room temperature, the reaction is stopped by the addition of phosphoric acid to a concentration of 0.5%. An aliquot of the reaction is then spotted onto a filter and washed four times for 4 minutes in 0.425% phosphoric acid and once in methanol prior to drying and scintillation counting.Compound should be supplied in 100% DMSO.We require a stock solution at a concentration of at least 50x higher than the Final Assay Concentration of your cpd. A 10mM stock is also acceptable.When ordering fewer than 60 kinase assays, we need 120uL of 50x concentrated stock. For more than 60 assays, we need 420 uL of 50xcc stock. Please apply the conversion if you provide 10mM stock solution or compounds in powder form (pre-weighed is required) From 50 cpds supplied as solids, the TAT will be extended.
Consider `O=C(/C=C/c1ccc(O)cc1)CC(=O)/C=C/c1ccc(O)cc1`, for which the molecule was classed as inactive.

Consider `COc1cc(/C=C/C(=O)CC(=O)/C=C/c2ccc(O)c(OC)c2)ccc1O`, for which the AC50 is 3.85 µM (active).

Take `COc1cc(CCC(=O)CC(=O)CCc2ccc(O)c(OC)c2)ccc1O`: the molecule was called inactive.

Broadly, the AC50 is the midpoint of the concentration-response curve, whichever way the signal moves.
